# Test results reported in the supplement of paper PMC3545927.
# This is one part of the list. The hit rate among all sequences tested is not known here.
# B1: HC999 (peptide)
# chain: CATGCVVIVGAGNASASA
# B2: HC74 (peptide)
# chain: CATTPCCGSWAGNASASA
# B3: FS-988 (peptide)
# chain: CAEFTLLTRIAGNASASA
# B4: HC856 (peptide)
# chain: CALIFCHSKKAGNASASA
# B5: FS-825 (peptide)
# chain: CALRFRRKRKAGNASASA
# B6: HC8 (peptide)
# chain: CAMEEMSQHLAGNASASA
# B7: FS-153 (peptide)
# chain: CAAAIREKRAAGNASASA
# B8: HC1110 (peptide)
# chain: CAAAILRRHVAGNASASA
# B9: FS-683 (peptide)
# chain: CALADREKRAAGNASASA
# B10: FS-1355 (peptide)
# chain: CALASHPKRAAGNASASA
# B11: HC2166 (peptide)
# chain: CAEMVTSTWVAGNASASA
# B12: HC813 (peptide)
# chain: CACSGGAYDIAGNASASA
# B13: HC347 (peptide)
# chain: CAVVLLLFAGAGNASASA
# B14: HC1028 (peptide)
# chain: CALLQTASRQAGNASASA
# B15: HC994 (peptide)
# chain: CALAALAAYCAGNASASA
# B16: FS-1025 (peptide)
# chain: CALLARDRRQAGNASASA
# B17: FS-604 (peptide)
# chain: CALAARKRRQAGNASASA
# B18: HC523 (peptide)
# chain: CALLADARVCAGNASASA
# B19: FS-71 (peptide)
# chain: CAPPRRKRRQAGNASASA
# B20: HC1604 (peptide)
# chain: CAHGLSAFSLAGNASASA
# B21: HC2029 (peptide)
# chain: CAVVYCSMSYAGNASASA
# B22: HC1098 (peptide)
# chain: CASTEDLVNLAGNASASA
# B23: HC113 (peptide)
# chain: CAVVCCEMSYAGNASASA
# B24: FS-448 (peptide)
# chain: CAKGYRGKRAAGNASASA
# B25: FS-578 (peptide)
# chain: CAAKQRGKRAAGNASASA
# B26: FS-2859 (peptide)
# chain: CAEFKRCWKGAGNASASA
# B27: FS-348 (peptide)
# chain: CALCARPRRSAGNASASA
# B28: FS-1384 (peptide)
# chain: CAPRDRPRRSAGNASASA
# B29: FS-473 (peptide)
# chain: CAPLPRPRRSAGNASASA
# B30: FS-704 (peptide)
# chain: CAQPPRPFRSAGNASASA
# B31: FS-980 (peptide)
# chain: CAATPRPRRSAGNASASA
# B32: HC152 (peptide)
# chain: CAEVVTDTWVAGNASASA
# B33: HC69 (peptide)
# chain: CATTPCHGSWAGNASASA
# B34: FS-952 (peptide)
# chain: CARLVRPRRSAGNASASA
# B35: FS-660 (peptide)
# chain: CAGTWRPRRSAGNASASA
# B36: HC2403 (peptide)
# chain: CAEVPCHRPAAGNASASA
# B37: HC2348 (peptide)
# chain: CAEVWCHRPSAGNASASA
# B38: HC966 (peptide)
# chain: CALIRLKPTLAGNASASA
# B39: HC1467 (peptide)
# chain: CAFQYSPGQRAGNASASA
# B40: FS-111 (peptide)
# chain: CAYRRRPPRSAGNASASA
# B41: FS-1296 (peptide)
# chain: CAYRRRRSRSAGNASASA
# B42: FS-393 (peptide)
# chain: CAYRKRQCRSAGNASASA
# B43: FS-1655 (peptide)
# chain: CARYQRRSRSAGNASASA
# B44: HC1480 (peptide)
# chain: CAYDTRCFDSAGNASASA
# B45: FS-1440 (peptide)
# chain: CAYRYRRRRSAGNASASA
# Target: furin, P09958
# Sequence (P09958 whole entry): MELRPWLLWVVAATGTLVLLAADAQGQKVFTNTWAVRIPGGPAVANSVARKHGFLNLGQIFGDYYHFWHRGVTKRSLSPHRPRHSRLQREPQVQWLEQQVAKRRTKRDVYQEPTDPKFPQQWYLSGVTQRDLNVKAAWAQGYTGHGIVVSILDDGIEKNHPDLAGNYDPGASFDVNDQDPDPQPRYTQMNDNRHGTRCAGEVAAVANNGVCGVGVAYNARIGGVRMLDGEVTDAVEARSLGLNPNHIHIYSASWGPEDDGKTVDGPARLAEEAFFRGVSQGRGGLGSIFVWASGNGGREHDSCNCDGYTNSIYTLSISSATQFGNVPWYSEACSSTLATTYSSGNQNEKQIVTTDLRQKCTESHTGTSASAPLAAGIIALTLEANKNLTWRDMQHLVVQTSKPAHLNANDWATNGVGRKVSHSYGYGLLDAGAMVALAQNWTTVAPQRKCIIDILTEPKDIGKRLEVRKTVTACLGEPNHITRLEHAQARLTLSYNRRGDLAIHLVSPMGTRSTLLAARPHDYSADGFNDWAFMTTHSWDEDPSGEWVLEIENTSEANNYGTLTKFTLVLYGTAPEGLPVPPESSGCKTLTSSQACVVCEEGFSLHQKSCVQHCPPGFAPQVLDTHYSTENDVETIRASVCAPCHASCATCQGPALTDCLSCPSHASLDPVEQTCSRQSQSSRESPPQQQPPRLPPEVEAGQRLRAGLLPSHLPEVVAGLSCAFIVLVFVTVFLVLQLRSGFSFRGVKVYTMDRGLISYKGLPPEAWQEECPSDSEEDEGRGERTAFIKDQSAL
# Assay: furin cleavage Z-score vs untreated control; higher = more cleavage, active = 3.5 or more, inactive = 1 or less, 8 variable residues between constant flanks
# Procedure: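 Multiplexed peptide-cDNA fusion cleavage assay. 8-mer variable peptides flanked by constant Cys-Ala (N-term) and Ala-Gly-Asn-Ala-Ser-Ala-Ser-Ala (C-term) and conjugated to a cDNA oligonucleotide were bead-immobilised via the N-terminus. They were treated with purified furin at a 1:10 enzyme:substrate ratio in 50 mM HEPES pH 7.5, 1 mM CaCl2, 100 mM NaCl for 7.5, 15 or 30 min. Released cDNA was counted by next-generation sequencing, and log counts versus no-furin controls were lowess-adjusted and converted to robust Z-scores.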
Sequence,furin cleavage Z-score (7.5 min),furin cleavage Z-score (15 min),furin cleavage Z-score (30 min)
B1,0.288 (inactive),-0.105 (inactive),1.66
B2,-2.07 (inactive),-0.069 (inactive),-1.52 (inactive)
B3,-0.861 (inactive),-1.86 (inactive),0.256 (inactive)
B4,-0.592 (inactive),-0.736 (inactive),-0.784 (inactive)
B5,9.84 (active),11 (active),8.47 (active)
B6,1.27,1.33,0.916 (inactive)
B7,10.5 (active),11.2 (active),8.65 (active)
B8,-1.81 (inactive),1.42,1.16
B9,5.37 (active),7.31 (active),4.83 (active)
B10,-0.0202 (inactive),0.46 (inactive),-0.107 (inactive)
B11,-0.179 (inactive),0.272 (inactive),-0.181 (inactive)
B12,-0.539 (inactive),-1.15 (inactive),0.556 (inactive)
B13,-2.22 (inactive),0.376 (inactive),-0.682 (inactive)
B14,0.222 (inactive),0.569 (inactive),0.432 (inactive)
B15,0.554 (inactive),1.14,0.545 (inactive)
B16,6.87 (active),9.4 (active),7.76 (active)
B17,12.2 (active),12.1 (active),10 (active)
B18,0.91 (inactive),-0.28 (inactive),-1.13 (inactive)
B19,8.73 (active),9.48 (active),8.32 (active)
B20,0.973 (inactive),0.919 (inactive),1.37
B21,-0.409 (inactive),-0.331 (inactive),0.819 (inactive)
B22,0.352 (inactive),-0.11 (inactive),-0.537 (inactive)
B23,1.04,-0.157 (inactive),2.06

Sequence,furin cleavage Z-score (7.5 min),furin cleavage Z-score (15 min),furin cleavage Z-score (30 min)
B24,9.98 (active),9.64 (active),8.26 (active)
B25,7.85 (active),6.99 (active),6.51 (active)
B26,-0.792 (inactive),0.463 (inactive),-0.89 (inactive)
B27,10.1 (active),10.4 (active),9.44 (active)
B28,12.7 (active),13.7 (active),10.6 (active)
B29,6.49 (active),5.07 (active),4.07 (active)
B30,-0.352 (inactive),1.58,-0.0165 (inactive)
B31,11.1 (active),11.2 (active),7.55 (active)
B32,-0.985 (inactive),0.416 (inactive),-1.25 (inactive)
B33,1.47,0.142 (inactive),1.5
B34,13.4 (active),14.2 (active),10.3 (active)
B35,10.9 (active),11.6 (active),7.85 (active)
B36,-1.55 (inactive),0.357 (inactive),-0.33 (inactive)
B37,0.218 (inactive),0.0316 (inactive),0.64 (inactive)
B38,-1.19 (inactive),-1.25 (inactive),0.404 (inactive)
B39,-0.221 (inactive),-0.464 (inactive),-2.47 (inactive)
B40,1.85,1.04,0.965 (inactive)
B41,7.22 (active),8.22 (active),6.95 (active)
B42,5.64 (active),5.62 (active),3.16
B43,7.45 (active),7.54 (active),8.29 (active)
B44,-1.56 (inactive),0.436 (inactive),0.927 (inactive)
B45,4.89 (active),5.22 (active),3.7 (active)
